# PubChem BioAssay AID2732 (Emory University Molecular Libraries Screening Center, 2010)
# The campaign covered roughly 220,000 compounds. About 8,200 (3.7%) were called active. This is one part of a sample in which actives are shown more often than they occur. Values without a mark were called inactive.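 Rule for the calls: active = compounds that reduced the stress-induced luciferase reporter signal by more than about 70% of percent inhibition (limit read from the data); inactive = the rest.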
# Experiment: blockers of ER-stress CHOP reporter expression – cell-based, unfolded protein response, luciferase reporter, primary screen (AID 2732);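 note: 0% = tunicamycin plus vehicle and 100% = wells without tunicamycin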
# Details: CHO-K1 CHOP-promoter luciferase, tunicamycin-induced, 15-18 h; at 10 µM; hits give high values
row,SMILES,inhibition
1,O=C(Nc1ccccc1)N1CCN(C2c3ccccc3-c3ccccc32)CC1,12.3%
2,CCOC(=O)c1sc(=S)n2c1[nH]c(=O)c1ccc(C(=O)OC)cc12,90.7% (active)
3,CCc1nnc(NS(=O)(=O)c2ccc(N=Cc3c(C)[nH]n(-c4ccc(C)cc4)c3=O)cc2)s1,-15.8%
4,O=C(c1cc(COc2c(F)cccc2F)on1)N1CCSCC1,-22.2%
5,O=C(O)c1ccccc1C(=O)Nc1ccccc1[N+](=O)[O-],-7.32%
6,Cc1ccc(NC(=O)/C(=C\c2ccccc2)NC(=O)c2ccco2)cc1,10.2%
7,O=C(NCc1cc(C(F)(F)F)cc(C(F)(F)F)c1)C1CC(c2cccc(F)c2)=NO1 (stereo unspecified),20.1%
8,CCOc1ccc2c(c1)C(c1ccc(C)cc1)=NNC(c1ccc(C)cc1)=N2,37.2%
9,C#CCNc1ccc(C(=O)OCC)cc1,-15.6%
10,c1ccc(-c2noc(-c3cccs3)n2)nc1,22.5%
11,CC(Nc1nc(N2CCOCC2)nc2ccccc12)c1ccccc1 (stereo unspecified),16.9%
12,O=C(c1cc(-c2ccc(O)cc2)on1)N1CCCc2ccccc21,40.4%
13,CC(CNS(=O)(=O)c1ccc(Br)cc1)CN(C)C (stereo unspecified),1.82%
14,Cn1cc(S(=O)(=O)NC(c2ccccc2)c2ccccc2)c(=O)n(C)c1=O,9.19%
15,CCOC(=O)c1c(NC(=O)c2ccc(Br)o2)sc2c1CCCC2,22.6%
16,Cc1ccc(S(=O)(=O)N2CCN(C(=O)COC(=O)c3c(C)noc3C)CC2)c(C)c1,8.26%
17,C=CCOc1ccc(/C=C2\SC(=S)N(CCC(=O)O)C2=O)cc1,88% (active)
18,COCCN(Cc1cc2cc3c(cc2nc1Cl)OCO3)C(=O)c1cccc(C)c1,27.4%
19,Cc1ccc(OCC(=O)N/N=C/c2ccncc2)cc1,10%
20,COc1ccc(OC(C)C(=O)NCCc2nc3ccccc3[nH]2)cc1 (stereo unspecified),12.8%
21,COCCN(CCOC)C(=S)Nc1ccccc1Cl,15.1%
22,COc1cccc(CNC(=O)c2n[nH]c3ccccc23)c1,15.2%
23,Cc1cc(F)ccc1NC(=O)C(C)n1c2ccccc2c2nc(=O)cc(C)n21 (stereo unspecified),-2.79%
24,C1=C(CCNc2ncnc3c2cnn3-c2ccccc2)CCCC1,88% (active)
25,CC(C)c1ccc(N2CCN(C(=O)c3ccccc3NC(=O)/C=C(\C(=O)O)c3ccccc3)CC2)cc1,110% (active)
26,CCOc1[nH]n(-c2ccc(Cl)cc2)c(=O)c1C=Nc1ccc(O)cc1,73.4% (active)

row,SMILES,inhibition
1,COCCNc1nc(-c2ccccc2)nc2c1oc1ccccc12,37.1%
2,Cc1nnc(N/N=C/c2cccs2)[nH]c1=O,10.9%
3,CCN(CC)c1ccc(NC(=O)C2CCC(CNc3c(N4CCCC4)c(=O)c3=O)CC2)c(C)c1 (stereo unspecified),-9.36%
4,COC(=O)c1ccccc1N=Nc1c(C)[nH][nH]c1=O,14.2%
5,Cn1nc(C(C)(C)C)c(NC(=O)c2sccc2Cl)c1C(C)(C)C,3.22%
6,COC(=O)CSc1nccc(-c2cccs2)n1,-10.9%
7,COc1c(C=O)c(CCN(C)C(=O)c2ccc(F)cc2)cc2c1OCO2,-10.2%
8,CCOC(=O)c1c(C)oc(C)c(C(=O)OCC)c1=O,1.84%
9,CSc1nc(C)cc(SC(C(C)=O)C(=O)Nc2ccccc2)n1 (stereo unspecified),9.45%
10,OC(CNCc1ccc2c(c1)OCO2)COc1ccccc1 (stereo unspecified),-20.3%
11,CCCc1nc(NCc2ccc3c(c2)OCO3)c2nnn(Cc3ccccc3Cl)c2n1,70.4% (active)
12,O=C(CSc1nc(-c2ccco2)cc(C(F)(F)F)n1)NCc1cccs1,30.9%
13,Cn1c2ccc(F)cc2c2nnc(NN)nc21,13.9%
14,Cc1nc(C)c(C(=O)N(c2ccc(C)c(C)c2)C(C(=O)NCc2ccco2)c2ccccc2)s1 (stereo unspecified),-35.7%
15,NC(=O)c1ccc(-c2csnn2)cc1,9.46%
16,O=C(Nc1nnc(SCc2c(Cl)cccc2Cl)s1)c1cccc([N+](=O)[O-])c1,30.6%
17,O=C(CCNc1n[nH]c(=O)[nH]c1=O)N/N=C\c1ccc(Br)cc1,-14.4%
18,O=S(=O)([N-]c1nc2ccccc2nc1-[n+]1ccc(Cc2ccccc2)cc1)c1ccc(Br)s1,21.4%
19,CC(=O)Oc1ccccc1C(=O)Nc1ncc([N+](=O)[O-])s1,72.1% (active)
20,CCC/C(C)=N\Nc1nc2c(c(=O)n(C)c(=O)n2C)n1C,6.66%
21,C/C=N/N(c1ccccc1)c1ccccc1,12.3%
22,CCOc1ccc(NS(=O)(=O)c2ccc(C)c(C(N)=O)c2)cc1,16.6%
23,O=C(Nc1ccc(Cl)cc1)Nc1ccc(Oc2cccnc2)nc1,15.6%
24,Cc1ccc(NC(=S)NCc2ccccc2Cl)c(C)c1,21.4%
25,CC(C)CN(CC(C)C)CC(O)CN(c1ccccc1)S(=O)(=O)c1ccccc1[N+](=O)[O-] (stereo unspecified),6.94%
26,O=c1cc(N2CCCCC2)c(-c2ccccc2)nn1Cc1cccc(F)c1,74.7% (active)

row,SMILES,inhibition
1,CN(C)C(=O)c1nc2ccc(Cl)cn2c1CNCc1cccc(OC(F)(F)F)c1,-1.69%
2,CC(=O)Nc1ccc(/C(C)=N/NC(=O)CN(c2ccccc2Br)S(C)(=O)=O)cc1,91.8% (active)
3,CCC(=O)Nc1ccc2nc(C)n(Cc3ccccc3Cl)c(=O)c2c1,-4.28%
4,Cc1ccc(S(=O)(=O)N(C)CC(=O)NC2CCCC2)cc1,36.5%
5,C=CCNC(=S)N1CCc2[nH]c3ccccc3c2C1,0.96%
6,CCn1c(=O)c(=O)n(CC)c2cc(S(=O)(=O)N3CCc4ccccc43)ccc21,35%
7,CCCCCCCCCCCCC(NC(C)=O)(C(=O)OCC)C(=O)OCC,28.6%
8,Cc1ccccc1NC(=O)C(C)c1ccc(-c2ccccc2)c(F)c1 (stereo unspecified),70.4% (active)
9,c1ccc(-c2oc3ncnc(N4CCOCC4)c3c2-c2ccccc2)cc1,57.6%
10,CCOC(=O)Nc1ccc(NC(=O)OCC)cc1,26.9%
11,CS(=O)(=O)c1sc(C(=O)NC(=S)Nc2ccc(OC(F)(F)F)cc2)c2c1C=CCC2,-21.9%
12,Cc1[nH]n(-c2ccccc2)c(=O)c1/C=N/NC(=O)c1ccoc1C,51.5%
13,Cc1ccc(O)c(NC(=S)NC(=O)COc2ccc(Br)cc2)c1,74.2% (active)
14,CCCc1c(C(=O)O)cnn1-c1ccc(Cl)cc1,-2.68%
15,CCCOc1ccc(C(=O)NCCc2ccccc2)cc1,21.8%
16,Cc1nn(-c2ccccc2)c(C)c1C(=O)OCC(=O)NC(=O)NC1CCCCC1,71.2% (active)
17,Cc1cc(C)nc(SCc2cn3c(C)cc(C)nc3n2)n1,19.4%
18,COc1ccccc1Oc1ccc(S(=O)(=O)Nc2cccnc2)cc1,44.6%
19,CCOC(=O)N/N=C1\CC(C)S(=O)(=O)c2ccc(Cl)cc21 (stereo unspecified),-26.8%
20,COc1ccc(-n2c(=S)[nH]c3sc4c(c3c2=O)CCc2ccccc2-4)cc1,-20.5%
21,CCOc1ccc(N=C2NC(=O)S/C2=C\c2ccc(O)cc2)cc1,64.1%
22,Cc1nc2cc(NC(=O)Nc3cccc(F)c3)ccc2n1C,-0.84%
23,COc1ccc(C(=O)N2CC3(C)CC2CC(C)(C)C3)cc1OC (stereo unspecified),-6.24%
24,Cc1ccc(-n2ncc3c(=O)n(-c4ccc(C)c(C)c4)c(-c4ccco4)nc32)cc1,37.9%
25,CCCCSc1nc2c(c(=O)n1CC)SC(C)C2 (stereo unspecified),97.1% (active)
26,O=C(Nc1ccc2ccccc2c1)Nc1ccc2snnc2c1,79.2% (active)

row,SMILES,inhibition
1,Cc1cc(=O)[nH]c(S)c1C#N,2.71%
2,Cc1nnc(SCC(=O)N/N=C/c2cn(-c3ccccc3)nc2-c2ccc(F)cc2)n1-c1ccccc1,97.1% (active)
3,O=S(=O)(NCCc1csc(-c2ccccc2)n1)c1cccnc1,10.5%
4,COCCn1c(C)cc(C2=NNC(=Nc3ccc(F)cc3)SC2)c1C,-7.2%
5,O=C(CN1CCN(c2nc(-c3ccccc3)cs2)CC1)NCc1ccc2c(c1)OCO2,63.6%
6,CC(=O)Nc1cccc([N+](=O)[O-])c1,13.9%
7,COc1ccc(CNC(=O)C(Cc2ccccc2)n2cccc2)cc1 (stereo unspecified),9.45%
8,Cc1nnc(SCc2ccc(C(=O)c3ccc(Cl)cc3)o2)n1-c1ccccc1,24.9%
9,C=CC1C(OC2OC(CO)C(O)C(O)C2O)OC=C(C(=O)OC)C1CC1CC(=O)CC(CC(=O)CCc2ccc(O)cc2)O1 (stereo unspecified),7.57%
10,CC(=O)c1sc(NC(=O)c2ccc(C)cc2)nc1C,-2.78%
11,O=[N+]([O-])/C=C1\CCCCCN1,-14.7%
12,CCCc1ccc(-c2csc(NC(=O)Cc3cccs3)n2)cc1,12.1%
13,O=C(Nc1ccccc1)Nc1nc2ccccc2s1,-20.1%
14,COc1ccccc1Cn1c(CO)nc2ccccc21,6.99%
15,C=CCOC(=O)C1=C(C)NC(C)=C(C(=O)OCC=C)C1c1cccs1,86.8% (active)
16,COc1cc(/C=N/O)cc(Br)c1OCc1cccc(Cl)c1,108% (active)
17,FC(F)(F)c1cccc(NC(=S)Nc2cccc(Cl)c2)c1,87.2% (active)
18,O=C(Cn1cnc2c(nnn2Cc2ccc(F)cc2)c1=O)NCc1ccc2c(c1)OCO2,37.3%
19,COc1ccc2nc(/N=C(\N)NC(=O)Nc3ccccc3)nc(C)c2c1,29.8%
20,Cc1nc2c(ncn2-c2ccccc2)c(=O)n1NC(=O)CN1CCCC1,9.81%
21,Cc1ccc2nc(NC(=O)C3CCN(S(=O)(=O)c4ccc5c(c4)oc(=O)n5C)CC3)sc2c1,80.1% (active)
22,O=c1[nH]c2cccnc2n1-c1ccc([N+](=O)[O-])cc1,16.2%
23,Cc1cc(C)cc(OCc2nnc(SCC(=O)Nc3ccccc3)o2)c1,91.5% (active)
